This note sets out measurements from PubChem BioAssay (NCATS).

“And” between values parts separate entries of the source, which are not always exact repeats. Identical values can stand only once. Inconclusive results are not listed. Where a structure was tested more than once in an assay, its records may differ in their call. The source made the active and inactive calls. Unless noted, calls come from the whole dose curve; as a rule, active = well fitted curve in the direction sought with a large enough effect; inconclusive = small, poorly fitted or top-dose-only effect, or another doubt; inactive = no such curve, though single readings can be large; an effect the other way counts as inactive or inconclusive.

For assay [1], the target named is Calcium and integrin-binding protein 1 (Homo sapiens) (UniProt Q99828). Put plainly: Primary qHTS for Identification of Calcium Integrin Binding Protein 1 (CIB1) Competitor (AID 1508620).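 Note: GST tagged CIB1 binding a fluorescein labelled alphaIIb integrin peptide tracer; top concentration of the series differs between compounds; % is set by controls: 0 for no effect and ±100 for the full control effect.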 The method in brief:
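Fluorescence polarization competition: CIB1-GST (1 uM final) preincubated with compound 15 min at room temperature, then FITC-labeled alphaIIb peptide (100 nM final) added for another 15 min. Polarization read at Ex 480/Em 540.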

Assay [2] is described as follows: Primary qHTS for small molecule stabilizers of the endoplasmic reticulum resident proteome: Secreted ER Calcium Modulated Protein (SERCaMP) assay (AID 1508630). Note: % is set by controls: 0 for no effect and ±100 for the full control effect. The essentials: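 GLuc-SERCaMP-expressing SH-SY5Y cells, pretreated 16 h with compound, are challenged with thapsigargin to empty ER calcium stores; after 4 h, coelenterazine is added directly to the medium and luminescence is imaged.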
(In general: qHTS replaces the single test concentration by a dilution series.)

Assay [3] in a line: Primary qHTS for inhibitors of nuclear receptor binding SET domain protein 2 (NSD2) in an isogenic RCH-ACV NSD2 p.E1099K mutant (9B) (AID 1645876). Note: nearly all actives have a fitted effect of over 70% in size. Note: potency is the fitted concentration of half-maximal effect.
The target in assay [4] is Cytochrome P450 2C9 (Homo sapiens) (UniProt P11712). As to the kind of experiment: Cytochrome P450 family 2 subfamily C member 9 (CYP2C9) small molecule antagonists: luciferase biochemical (cell-free) qHTS assay (AID 1645842; active = well fitted curve in the direction sought with a large enough effect in the repeat runs; an effect the other way counts as inactive or inconclusive; note: nearly all actives have a fitted effect of over 55% in size; note: potency is the fitted concentration of half-maximal effect). The essentials: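 Luminescence, after 20 min with luciferin detection reagent, reflected CYP2C9 turnover during a 1 h NADPH-driven reaction at 37C. Enzyme-substrate mix contained 0.4% bovine serum albumin and was preincubated with compound 10 min at room temperature.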
Sequence of Cytochrome P450 2C9 (Homo sapiens) (P11712 whole entry, looked up): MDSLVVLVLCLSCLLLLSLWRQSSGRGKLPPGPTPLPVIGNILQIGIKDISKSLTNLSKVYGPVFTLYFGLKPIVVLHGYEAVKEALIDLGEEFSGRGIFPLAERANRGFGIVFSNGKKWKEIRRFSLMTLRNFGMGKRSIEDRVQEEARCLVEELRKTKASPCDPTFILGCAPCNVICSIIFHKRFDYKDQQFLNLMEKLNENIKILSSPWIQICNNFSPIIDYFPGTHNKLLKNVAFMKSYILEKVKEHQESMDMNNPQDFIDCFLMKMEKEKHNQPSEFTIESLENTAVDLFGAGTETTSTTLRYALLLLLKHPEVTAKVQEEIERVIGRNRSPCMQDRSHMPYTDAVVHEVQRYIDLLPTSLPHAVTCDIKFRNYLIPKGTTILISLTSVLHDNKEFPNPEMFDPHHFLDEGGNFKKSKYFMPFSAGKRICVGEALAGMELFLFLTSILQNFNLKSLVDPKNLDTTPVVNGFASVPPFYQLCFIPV

Assay [5] can be described thus: Primary qHTS for inhibitors of nuclear receptor binding SET domain protein 2 (NSD2) in an RCH-ACV wild type WT cells (2C) (AID 1645877). Note: nearly all actives have a fitted effect of over 70% in size. Note: potency is the fitted concentration of half-maximal effect.
The target of assay [6] is Cytochrome P450 2D6 (Homo sapiens) (UniProt P10635). As to the kind of experiment: Cytochrome P450 family 2 subfamily D member 6 (CYP2D6) small molecule antagonists: luciferase biochemical (cell-free) qHTS assay (AID 1645840; active = well fitted curve in the direction sought with a large enough effect in the repeat runs; an effect the other way counts as inactive or inconclusive; note: nearly all actives have a fitted effect of over 55% in size; note: potency is the fitted concentration of half-maximal effect; for activity change, negative = inhibition: % is set by controls: 0 for no effect and ±100 for the full control effect). The method in brief:
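P450-Glo luminescent screen: recombinant CYP2D6 enzyme–proluciferin substrate mix preincubated with compound 10 min at room temperature, then NADPH regeneration added for 1 h at room temperature. Detection reagent added for 20 min; luciferin light read as relative luminescence units.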

Assay [7] is described as follows: A High-Content qHTS Against Drug Library for the Identification of Small Molecules that Inhibit DYT1 Early Onset Primary Dystonia-Associated Cell Pathology (AID 1645839; calls by dose curve). The essentials:
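Readout: %pathology, the punctate EGFP-TorsinA distribution from imaging, as the primary channel and cell count as the toxicity counterscreen. HEK293 Flp-In cells expressing delE TorsinA were induced with tetracycline and treated with compound for 48 h.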

The target in assay [8] is Cytochrome P450 3A4 (Homo sapiens) (UniProt P08684). Put plainly: Cytochrome P450 family 3 subfamily A member 4 (CYP3A4) small molecule antagonists: luciferase qHTS assay (AID 1645841; active = well fitted curve in the direction sought with a large enough effect in the repeat runs; an effect the other way counts as inactive or inconclusive; note: potency is the fitted concentration of half-maximal effect; nearly all actives have a fitted effect of over 45% in size). The essentials: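 P450-Glo CYP3A4 enzyme with proluciferin substrate was preincubated with DMSO-dissolved compounds for 10 min at room temperature. NADPH regeneration solution started a 1 h reaction. Detection reagent stopped it, and luminescence was read after 20 min.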
Sequence of Cytochrome P450 3A4 (Homo sapiens) (P08684 whole entry, looked up): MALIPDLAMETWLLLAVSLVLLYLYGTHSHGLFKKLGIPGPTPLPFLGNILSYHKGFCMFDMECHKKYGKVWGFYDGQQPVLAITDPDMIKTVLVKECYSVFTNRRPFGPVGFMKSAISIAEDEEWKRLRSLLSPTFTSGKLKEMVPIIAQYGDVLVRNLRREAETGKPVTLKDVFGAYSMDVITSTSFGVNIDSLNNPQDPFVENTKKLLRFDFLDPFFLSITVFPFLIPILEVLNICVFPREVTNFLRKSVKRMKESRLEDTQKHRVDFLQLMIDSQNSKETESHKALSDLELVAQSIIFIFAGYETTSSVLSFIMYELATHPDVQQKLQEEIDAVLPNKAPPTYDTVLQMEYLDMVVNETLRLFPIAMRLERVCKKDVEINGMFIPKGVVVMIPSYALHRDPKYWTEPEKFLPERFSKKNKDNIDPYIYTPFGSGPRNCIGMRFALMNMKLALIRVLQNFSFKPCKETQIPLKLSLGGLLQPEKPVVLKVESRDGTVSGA

In assay [9] the target is Catechol O-methyltransferase (Homo sapiens) (UniProt P21964). Put plainly: Confirmatory Screen for Target Class Profiling of Small Molecule Inhibitors of Methyltransferases (AID 1745852; calls by dose curve). Conditions: MTase-Glo luminescence, SAH detection, recombinant enzyme; measured here: COMT max response; stronger effect = lower value.
Sequence of Catechol O-methyltransferase (Homo sapiens) (P21964 whole entry, looked up): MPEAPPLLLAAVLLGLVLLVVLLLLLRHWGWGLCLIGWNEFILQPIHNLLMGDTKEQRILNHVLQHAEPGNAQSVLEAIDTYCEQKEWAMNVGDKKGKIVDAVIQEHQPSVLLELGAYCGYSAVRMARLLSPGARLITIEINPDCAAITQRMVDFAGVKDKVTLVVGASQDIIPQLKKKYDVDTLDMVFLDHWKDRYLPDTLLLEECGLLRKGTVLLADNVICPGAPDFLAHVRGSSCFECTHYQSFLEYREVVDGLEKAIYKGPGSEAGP
Assay [10] has as its target Guanidinoacetate N-methyltransferase (Homo sapiens) (UniProt Q14353). The assay is described as above. Conditions: MTase-Glo luminescence, SAH detection, recombinant enzyme; activity change, negative = inhibition: at 57.3 µM (top of the series) unless noted.
A short description of assay [11]: Counterscreen qHTS for small molecule stabilizers of the endoplasmic reticulum resident proteome: GLuc-NoTag assay (AID 1508627).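 Note: SH-SY5Y cells given compound then 100 nM thapsigargin to empty ER calcium; 0% = thapsigargin alone and -100% = DMSO vehicle control.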 The essentials: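 SH-SY5Y cells stably expressing constitutively secreted GLuc (no SERCaMP tag) were pre-incubated 5 h, treated with compound for 19 h, then 100 nM thapsigargin for 4 h at 37C; medium GLuc read by coelenterazine luminescence.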

The target in a further assay is Papain (Carica papaya) (UniProt P00784). As to the kind of experiment: Primary qHTS assay for inhibitors of the protease papain (AID 1645873).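 Note: papain turnover of Z-FR-AMC read as the AMC fluorescence gain over 10 min; % is set by controls: 0 for no effect and ±100 for the full control effect.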
Sequence of Papain (Carica papaya) (P00784 whole entry, looked up): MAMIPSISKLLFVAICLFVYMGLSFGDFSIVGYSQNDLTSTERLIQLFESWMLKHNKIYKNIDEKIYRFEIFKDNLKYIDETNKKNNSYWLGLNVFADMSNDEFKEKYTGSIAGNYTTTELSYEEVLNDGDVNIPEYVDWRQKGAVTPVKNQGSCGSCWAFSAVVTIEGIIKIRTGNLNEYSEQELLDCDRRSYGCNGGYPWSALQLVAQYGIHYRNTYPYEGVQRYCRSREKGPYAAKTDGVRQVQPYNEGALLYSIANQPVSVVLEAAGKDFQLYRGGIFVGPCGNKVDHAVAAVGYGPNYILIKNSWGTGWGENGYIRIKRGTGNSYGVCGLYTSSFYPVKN

Sequence of Cytochrome P450 2D6 (Homo sapiens) (P10635 whole entry, looked up): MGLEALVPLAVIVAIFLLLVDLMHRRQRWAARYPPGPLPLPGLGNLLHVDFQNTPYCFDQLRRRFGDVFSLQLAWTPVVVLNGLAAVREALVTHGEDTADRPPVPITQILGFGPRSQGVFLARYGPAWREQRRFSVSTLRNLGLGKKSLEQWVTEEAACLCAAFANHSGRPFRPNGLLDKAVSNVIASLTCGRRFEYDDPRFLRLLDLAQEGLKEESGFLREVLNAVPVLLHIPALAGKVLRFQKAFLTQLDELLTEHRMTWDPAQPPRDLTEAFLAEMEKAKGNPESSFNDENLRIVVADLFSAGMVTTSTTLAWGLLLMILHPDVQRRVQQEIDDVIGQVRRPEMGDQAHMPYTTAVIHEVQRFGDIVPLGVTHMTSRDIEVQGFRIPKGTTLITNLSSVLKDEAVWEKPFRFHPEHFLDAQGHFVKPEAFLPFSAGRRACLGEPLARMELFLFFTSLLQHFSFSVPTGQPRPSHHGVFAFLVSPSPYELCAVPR
Sequence of Calcium and integrin-binding protein 1 (Homo sapiens) (Q99828 whole entry, looked up): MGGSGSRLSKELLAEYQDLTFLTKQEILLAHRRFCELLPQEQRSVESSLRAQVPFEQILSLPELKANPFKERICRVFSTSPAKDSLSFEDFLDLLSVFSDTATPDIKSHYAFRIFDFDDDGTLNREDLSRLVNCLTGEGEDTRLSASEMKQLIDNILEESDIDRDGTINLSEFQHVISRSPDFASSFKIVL

`CNC(=O)c1ccc(N2C(=S)N(c3ccc(C#N)c(C(F)(F)F)c3)C(=O)C2(C)C)cc1F`: in assay [1], the outcome was “inactive”. Further, the Potency entry in assay [2] and in assay [3] was “inactive” throughout.

For the compound `CCCc1nc2c(C)cc(-c3nc4ccccc4n3C)cc2n1Cc1ccc(-c2ccccc2C(=O)O)cc1`, in assay [1], the outcome was “inactive”. Also, the Potency result in [2], in assay [3] and in assay [5] was “inactive” throughout. Moreover, in assay [4], the Potency is 8.71 µM (active).

Consider `O=C(c1cc(Cc2n[nH]c(=O)c3ccccc23)ccc1F)N1CCN(C(=O)C2CC2)CC1`, for which the outcome in assay [1] was “inactive”. Besides, in assay [2], the Potency result is “inactive”. Moreover, the Potency in assay [3] was 6.61 µM (active); in assay [5] it was 3.72 µM (active).

Consider `N#Cc1ccc(C(c2ccc(C#N)cc2)n2cncn2)cc1`, for which, in [1], the outcome was “inactive”. Also, the Potency result in assay [2], in assay [6] and in assay [3] was “inactive” in each case.

As for `NC(=O)c1ccc(-c2nc(-c3ccc4c(c3)OCO4)c(-c3ccccn3)[nH]2)cc1`, in assay [1], the outcome was “inactive”. Also, in assay [2], the Potency entry was “inactive”.

On to `COc1ccc(C2=N[C@H](c3ccc(Cl)cc3)[C@H](c3ccc(Cl)cc3)N2C(=O)N2CCNC(=O)C2)c(OC(C)C)c1`, for which the outcome in [1] is “inactive”. The Potency result in assay [2] was “inactive”. The Potency in assay [3] is 18.6 µM (active).

For `O=C(Nc1ccc(F)c(C(F)(F)F)c1)Nc1nnc(-c2ccncc2)s1`, the outcome in assay [1] is “inactive”. Further, the Potency entry in [2] and in assay [3] was “inactive” in each case.

Take `CC(c1cc2ccccc2s1)N(O)C(N)=O` (stereo not given): the outcome in [1] is “inactive”. The Potency entry in [2], in assay [7], in assay [6], in [3] and in assay [5] was “inactive” each time. The Potency in assay [8] was 13.8 µM (active).

`Cc1cc2c(F)c(Oc3ncnn4cc(OC[C@@H](C)O)c(C)c34)ccc2[nH]1`: the outcome in assay [1] was “inactive”. Moreover, the Potency entry in assay [2] is “inactive”. Moreover, in assay [3], the Potency was 2.63 µM (active).

On to `CCCS(=O)(=O)Nc1ccc(F)c(C(=O)c2c[nH]c3ncc(-c4ccc(Cl)cc4)cc23)c1F`, for which the outcome in [1] is “inactive”. Further, the Potency entry in [2] was “inactive”. The Potency in assay [3] was 18.4 µM (active) and inactive. The activity in assay [9] is -8.94%. The activity change, negative = inhibition in assay [10] is -0.0685%.

Regarding `CN[C@@H](C)C(=O)N[C@H]1CCCC[C@H]2CC[C@@H](C(=O)N[C@@H](c3ccccc3)c3cn(CCCCc4ccc(CCCCn5cc([C@@H](NC(=O)[C@@H]6CC[C@@H]7CCCC[C@H](NC(=O)[C@H](C)NC)C(=O)N76)c6ccccc6)nn5)cc4)nn3)N2C1=O`, in assay [1], the outcome was “inactive”. The Potency entry in assay [2] and in assay [5] was “inactive” throughout.

For the compound `COc1cc(Nc2ncc3c(n2)-c2ccc(Cl)cc2C(c2c(F)cccc2OC)=NC3)ccc1C(=O)O`, in [1], the outcome was “inactive”. In assay [4], the Potency entry is “inactive”. The Potency in assay [3] is 115 nM (active) and 20.5 nM (active) and 66.1 nM (active). The activity in assay [9] amounted to 0.763%. Further, the activity change, negative = inhibition in assay [10] stood at 2.21%.

Consider `Cc1ccc(N(CC2=NCCN2)c2cccc(O)c2)cc1`, for which the Potency result (in [11]; in [2]; in assay [7]; in [4]; in the assay with Papain (Carica papaya); in assay [3]) was “inactive” throughout. The Potency in assay [6] is 0.309 µM (active).

For the compound `Cc1c(CCOc2ccc(C(=O)O)cc2)c2cc(Cl)ccc2n1C(c1ccccc1)c1ccccc1`, the outcome in assay [1] was “inactive”. The Potency result in assay [2], in [3] and in [5] was “inactive” each time.

In the case of `Cc1cc(SCc2sc(-c3ccc(C(F)(F)F)cc3)nc2C)ccc1OCC(=O)O`, the outcome in assay [1] is “inactive”. Also, the Potency result in assay [2], in assay [3] and in assay [5] was “inactive” each time.

`Cc1cc([C@@H](C)Nc2ccccc2C(=O)O)c2nc(N3CCOCC3)cc(=O)n2c1`: the outcome in assay [1] was “inactive”. In addition, the Potency entry in assay [2] is “inactive”. Besides, the Potency was 2.24 µM (active) and 1.86 µM (active) in assay [3]; 2.51 µM (active) and 1.66 µM (active) in assay [5].

Take `Nc1nccc(-c2ccc3noc(-c4ccc(Cl)cc4)c3c2)n1`: the outcome in assay [1] was “inactive”. The Potency entry in [2] and in [3] was “inactive” in each case. Also, the activity in [9] is -4.29%. Moreover, the activity change, negative = inhibition in assay [10] was 4.33%.

As for `NC(=O)c1ccc(I)c([N+](=O)[O-])c1`, the outcome in [1] was “inactive”. The Potency entry in assay [2] was “inactive”. The Potency is 18.6 µM (active) in assay [3] and 16.6 µM (active) in [5].

On to `CC(=O)NC(C)c1ccc(Oc2ccc(OC(C)C)cc2)cc1` (stereo not given), for which, in assay [2], the Potency entry is “inactive”.

With `CCN(c1ccccc1)c1cc(NC)[n+](C)c(C)n1`, in [1], the outcome is “inactive”. For the same compound, the Potency result in [2], in [3] and in assay [5] was “inactive” throughout.

Turning to `CO[C@@H]1[C@H](N(C)C(=O)c2ccccc2)C[C@H]2O[C@]1(C)n1c3ccccc3c3c4c(c5c6ccccc6n2c5c31)C(=O)NC4`, in [1], the outcome is “inactive”. Besides, the Potency result in assay [2] was “inactive”. The Potency is 1.3 µM (active) and 1.05 µM (active) in assay [3]; 1.3 µM (active) and 525 nM (active) in assay [5].

For `CCC(=O)N[C@H]1CC[C@H](C(=O)N(C)c2ccc(-c3nc4ccccc4o3)cc2)C1`, the outcome in [1] was “inactive”. Further, the Potency result in [2] is “inactive”. Further, the Potency in assay [5] is 18.6 µM (active).

For the compound `COc1ccc2c3n(c(=NC(=O)c4cccnc4)nc2c1OC)CCN3`, the outcome in assay [1] was “inactive”. In addition, in [2], the Potency result is “inactive”. Further, the Potency in assay [3] is 0.166 µM (active); in [5] it was 0.186 µM (active).

`CCn1c(-c2nonc2N)nc2cnc(Oc3cccc(NC(=O)c4ccc(OCCN5CCOCC5)cc4)c3)cc21`: in [1], the outcome was “inactive”. For the same compound, the Potency result in assay [2] was “inactive”. Also, the Potency was 3.26 µM (active) and 662 nM (active) in [3]; 326 nM (active) and 417 nM (active) in assay [5].

For `COCCNCCCn1c(C(=O)CF)c(-c2ccc(C)cc2)c2c(N)ncnc21`, the outcome in [1] was “inactive”. Besides, the Potency result in [2] was “inactive”. For the same compound, the Potency in [3] was 18.6 µM (active); in assay [5], 16.6 µM (active).

`C[C@]12CCC(=O)C=C1CC[C@@H]1[C@@H]2[C@@H](O)C[C@@]2(C)[C@H]1CC[C@]2(O)C(=O)CO`: the Potency entry (in assay [2]; in assay [7]; in assay [6]; in assay [4]; with Papain (Carica papaya); in assay [3]) was “inactive” throughout.
